# Source: PubChem (National Center for Advancing Translational Sciences (NCATS))
# ALOX15B inhib: blocks human 15-lipoxygenase 2 activity; O15296; purified 15hLO-2, xylenol orange hydroperoxide absorbance; Potency, µM (doses to about 57.1 µM), for the others: at the highest dose activity change, negative = inhibition, actives largely listed as inhibitors; 110,000 compounds, 0.56% hits; further: potency means the concentration at half of the fitted maximal effect; nearly all actives have a fitted effect of over 60% in size
# Target sequence (O15296 whole entry, looked up): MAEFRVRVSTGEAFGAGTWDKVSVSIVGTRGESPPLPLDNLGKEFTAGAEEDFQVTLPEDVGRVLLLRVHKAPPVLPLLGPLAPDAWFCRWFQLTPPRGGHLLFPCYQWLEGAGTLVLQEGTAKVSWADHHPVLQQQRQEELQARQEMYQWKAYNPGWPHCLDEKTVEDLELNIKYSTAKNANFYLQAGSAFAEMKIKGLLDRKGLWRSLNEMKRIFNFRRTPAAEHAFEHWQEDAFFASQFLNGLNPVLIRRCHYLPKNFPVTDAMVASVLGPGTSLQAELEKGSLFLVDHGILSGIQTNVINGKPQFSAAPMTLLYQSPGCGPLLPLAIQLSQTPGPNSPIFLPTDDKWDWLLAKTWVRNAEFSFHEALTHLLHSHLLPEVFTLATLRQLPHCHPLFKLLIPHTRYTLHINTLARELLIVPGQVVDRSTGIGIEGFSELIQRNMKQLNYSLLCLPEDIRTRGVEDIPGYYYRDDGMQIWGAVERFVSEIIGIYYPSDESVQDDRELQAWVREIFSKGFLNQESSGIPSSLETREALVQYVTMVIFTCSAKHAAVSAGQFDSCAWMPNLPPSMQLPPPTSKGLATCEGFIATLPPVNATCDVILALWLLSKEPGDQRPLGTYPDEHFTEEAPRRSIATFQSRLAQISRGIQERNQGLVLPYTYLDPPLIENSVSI
#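 Purified human 15hLO-2 (50 nM) preincubated 15 min with compound, then 45 uM arachidonic acid for 90 min at RT in 25 mM Hepes pH 7.5, 0.01% Triton X-100. Hydroperoxide detected by Fe-xylenol orange; 573/405 nm absorbance ratio.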
# ALOX12 inhib: blocks human 12-lipoxygenase activity; P18054; Potency, µM (top dose mostly 57.1 µM), for inactives: top-dose activity change, negative = inhibition, usual class: inhibitors; AID 1452; purified 12-hLO, xylenol orange hydroperoxide absorbance; 150,000 compounds, 0.12% hits; further: potency means the concentration at half of the fitted maximal effect; nearly all actives have a fitted effect of over 55% in size
#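 150 nM 12hLO, 25 mM Hepes pH 7.0 + 0.01% Triton X-100; cpd preinc 15 min RT; 40 uM arachidonic acid, 30 min RT; Fe-XO 30 min; A573/A405 ratio as read-out.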
# PNC assembly inh: blocks assembly of the perinucleolar compartment; PC3M PTB-GFP, PNC prevalence imaging, 16 h; hits give low values; activity change (PNC), negative = inhibition, % at 10 µM; 140,000 compounds, 3.1% hits; AID 2417;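 active means readout at or below -70, meaning at least 70% loss of cells showing the perinucleolar compartment, a nuclear body marking cancer cells; inconclusive means readout between -30 and a set limit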;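 further: plate controls were DMSO wells for no effect and camptothecin positive control wells for full effect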
#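 Compounds are pinned in duplicate onto adhered PC3M cells stably expressing GFP-tagged PTB and incubated 16 h at 37 C. Cells are then fixed, nuclei stained with Hoechst, and PNC-positive cells counted.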
# * marks the source's active call; other numbers are inactive results; ? = inconclusive; nt = no result given; [ ] = dose if it differs, or a comment. An excerpt weighted towards active compounds, which were near 3.1% of everything screened. Unless noted, the call rests on the fitted dose curve; in most records, active means well fitted curve in the direction sought with a large enough effect; inconclusive means small, poorly fitted or top-dose-only effect, or another doubt; inactive means no such curve, though single readings can be large; an effect the other way counts as inactive or inconclusive. Unless noted, on the % scale 0 is the no-effect control and ±100 the full control effect.
SMILES,ALOX15B inhib,ALOX12 inhib,PNC assembly inh
Cc1cccc(-c2noc(-c3ccccc3C(=O)NCC3CCCO3)n2)c1 (centres undefined),6%,8%,50
CC(=O)N1CCN(c2ccc(S(=O)(=O)NCCN(C(C)C)C(C)C)cc2[N+](=O)[O-])CC1,nt,-4%,-105*
Cc1[nH]ccc(=O)c1OCc1ccccc1,10%[11.4 µM],0%,-111*
COc1ccc(-c2nc(C#N)c(NCCc3ccccc3)o2)cc1,nt,-8%,-100*
Cc1noc(C)c1-c1ccc2ncnc(Nc3ccccc3)c2c1,-4%,nt,nt
O=C1COC(c2ccccc2O)=NN1CCCN1CCCC1,1%[11.4 µM],-1%[11.4 µM],nt
CC[C@H](CO)NCCN[C@@H](CC)CO,7%[25.6 µM],4%[25.6 µM],nt
C=CCN1C(=CCO)[C@H]2C[C@H]3[C@@H]1CC[C@@]31c3ccccc3N3C=C4[C@@H]5N(/C=C/2[C@H]31)c1ccccc1[C@]51CC[C@H]2[C@H]1C[C@@H]4/C(=C/CO)N2CC=C,26%[25.6 µM],3%[25.6 µM],nt
NC(=O)COc1ncn(-c2ccccc2)n1,3%,3%,-112*
COc1ccc(-n2c(C)cc(C(=O)Cn3nnc4ccccc4c3=O)c2C)cc1,-9%,-5%,?
O=[N+]([O-])c1cccc(Cl)c1Cl,4%,1%,nt
O=C1CC(N2CCN(c3ccccc3Cl)CC2)C(=O)N1c1ccccc1 (centres undefined),-10%,-7%,-11
COc1ccc2[nH]cc(CCNc3ncncc3-c3cccc(C#N)c3)c2c1,15%,nt,nt
O=C(Oc1ccccc1)N1CCC2(CC1)CCN(c1ccccc1)CC2,19%,-7%,nt
O=C(NCc1ccco1)C12CN(Cc3ccccc3)CC1C(c1cccc([N+](=O)[O-])c1)=NO2 (centres undefined),-15%,-2%,-86*
O=C(Nc1nccs1)c1cnccn1,nt,-1%,-100*
CCCC1c2c(ccc3ccccc23)Oc2ccc3ccccc3c21,-7%[11.4 µM],-2%[11.4 µM],nt
COc1cc(C(=O)N2c3ccccc3CC2C)cc(OC)c1OC (centres undefined),2%,3%,-82*
S=C(NCCCc1ccccc1)Nc1ccc(Cl)cc1,nt,-20%,?
O=C(CSc1nnc(-c2cccnc2)o1)c1cc2ccccc2oc1=O,-3%,-9%,-99*
Brc1ccc(C2C3=C(Nc4ncnn42)c2ccccc2OC3c2ccncc2)cc1 (centres undefined),30%,-1%,37
COc1ccc(N(CC(=O)NCc2cccs2)S(=O)(=O)c2c(C)nn(C)c2C)cc1,1%,0%,39
CC(=O)N1CCC[C@@]2(CCN(C(=O)Nc3ccccc3)C2)C1,4%,0%,nt
Cc1c(C(=O)NC2CCCCC2)sc2nc3ccc(N)cc3n12,-2%,-5%,nt
O=C1/C(=C\c2ccc(-c3ccccc3[N+](=O)[O-])o2)C(c2ccccc2)=NN1c1ccccc1,nt,-1%,-86*
SMILES,ALOX15B inhib,ALOX12 inhib,PNC assembly inh
Cc1ccc(-c2nnc(COc3cccc(-n4cnnn4)c3)o2)cc1,-3%,-9%,-103*
CCOc1ccc(CN(C(=O)c2cc3ccccc3oc2=O)C2CC2)cc1,nt,-5%,-100*
COC(=O)C1(C)C=C2C(=C(c3ccccc3)C(=O)C2C)CN1 (centres undefined),-10%,-3%,nt
CN1/C(=C\C=C2/C(=O)Oc3ccccc3C2=O)C(C)(C)c2ccccc21,nt,-3%,-91*
COc1ccc2oc(=O)c(-c3nc4ccccc4o3)cc2c1,nt,-3%,-81*
O=C(Nc1cccc(F)c1)N1CC[C@@]2(CCCN(S(=O)(=O)c3ccccc3)C2)C1,2%,-4%,nt
O=C1CCCC/C1=C\Nc1ccc(O)cc1,-21%,?,-117*
COC(=O)Cc1c(C)c2c(OCc3nn[nH]n3)cc(C)cc2oc1=O,-3%,-4%,37
CCOc1ccc(NC(=O)COc2ccc(C(=O)NCCc3ccccc3)cc2)cc1,nt,-2%,-105*
COc1ccccc1NC(=O)N1CCCC1C(=O)Nc1ccc2c(c1)OCO2 (centres undefined),nt,-2%,-13
O=C(/C=C/c1ccco1)Nc1cc(Cl)ccc1C(=O)O,nt,-17%,22
CC(C)C[C@@H](CC(=O)N[C@H](CC(=O)N[C@@H]1CCNC[C@H]1C(=O)N[C@H](CC(=O)N[C@@H](CCC(=O)O)CC(=O)O)CC(C)C)C(C)C)NC(=O)[C@@H]1CNCC[C@H]1N,nt,0%,nt
COc1ccc(-c2nc3c(c4c2C[C@H](c2ccccc2)OC4)CN(S(=O)(=O)c2ccc(C#N)cc2)CC3)c(C)c1,nt,-2%[11.4 µM],nt
CCC(C)NC(=O)C1c2cc(OC)c(OC)cc2C(=O)N(C)C1c1ccc(OC)cc1 (centres undefined),nt,2%,-100*
Cc1cc2cc(CNC(=O)Nc3cccc(Cl)c3)ccc2n1C,-6%,-8%,-26
CCOC(=O)c1c(-c2ccc(C)o2)csc1NC(=S)NC(=O)N(C)C,25µM*,?,86
CCCCCCCCN,-1%,3%,nt
O=C(CSCC(=O)N1CCCCC1)Nc1nc(-c2ccc(Cl)s2)cs1,-6%,-10%,8
O=C(N1CCOCC1)n1cnc2ccccc21,nt,6%,-100*
N#CCSc1nnc(Cc2ccc3c(c2)OCO3)o1,-3%,-7%,-24
O=C(NCC1CCCO1)c1csc2c1CCCC2 (centres undefined),7%,-6%,-14
NC(N)=Nc1ccc(-c2ccc(N=C(N)N)cc2)cc1,4%[11.4 µM],2%[11.4 µM],nt
COCCNC(=O)C(C)OC(=O)c1nsc(Cl)c1Cl (centres undefined),1%,3%,21
COc1ccccc1C1CC(c2cccs2)=Nc2ccccc2S1 (centres undefined),-14%,-13%,13
O=C1N2CCSC2=NC1(Nc1ccccn1)C(F)(F)F (centres undefined),-3%,-4%,-12
SMILES,ALOX15B inhib,ALOX12 inhib,PNC assembly inh
COc1ccc(C2C(C#N)=C(N)Oc3cc(O)ccc32)cc1OC (centres undefined),-15%,-7%,-12
O=C(CSc1nccn1-c1ccccc1)c1ccc(Cl)cc1,-15%,1%,-100*
Cn1c(Cc2csc(N)n2)nnc1SCC(=O)NC1CCCCC1,-7%,-4%,?
O=C(OC1Cc2c(O)cc(O)cc2OC1c1cc(O)c(O)c(O)c1)c1cc(O)c(O)c(O)c1 (centres undefined),-29%,-14%,nt
CCC(C)NC(=O)CCSCCC(=O)NC(C)CC (centres undefined),nt,0%,-104*
Cc1nc2sc3c(c2c(=O)[nH]1)CCCC3,-7%[11.4 µM],4%[11.4 µM],nt
C[C@H]1C2=C3C(CC[C@H]4C(OCc5ccc(F)cc5C(F)(F)F)OC[C@](C)([C@@H]34)N(C(=O)OC(C)(C)C)C2)C2COC(=O)OCC21 (some centres undefined),11%,-2%,nt
O=C(NCCc1c[nH]c2ccccc12)C(F)(F)F,-5%,-8%,6
